HCV inh – blocks hepatitis C virus; Potency, µM (top dose mostly 41.8 µM), inactives show at the top dose activity change, negative = inhibition, actives largely listed as inhibitors; Huh7.5.1 HCVcc-Cre infection, luciferase reporter, 44 h; 340,000 compounds, 3.4% hits; active = well fitted inhibition curve with a large enough effect; inconclusive = small, poorly fitted or top-dose-only effect, or another doubt; inactive = no such curve, though single readings can be large or run the other way; note: potency is the fitted concentration of half-maximal effect
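HCVcc-Cre virus at an moi near 0.5 was added right after compound to cells cultured 4 h from seeding (1,000 cells/well). Luciferase activity was determined 44 h later, 15 min after substrate addition at RT.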
VACV Venus inh – inhibitors of vaccinia virus (Venus reporter); AID 720580; 330,000 compounds, 0.46% hits; Vaccinia virus Venus reporter expression, fluorescence; Potency, µM (highest dose often 36.5 µM), for the others: top-dose activity change, negative = inhibition, most hits filed as inhibitors; calls by dose curve; tested in A549 cells; note: potency is the fitted concentration of half-maximal effect; nearly all actives have a fitted effect of over 30% in size
VACV mCherry inh – vaccinia inhibition (mCherry reporter) | 310,000 compounds, 0.63% hits | Vaccinia virus mCherry reporter infection, fluorescence | Potency, µM (titrated, usually from 36.5 µM), for the others: at the highest dose activity change, negative = inhibition, actives largely listed as inhibitors; calls by dose curve; tested in A549 cells; note: potency is the fitted concentration of half-maximal effect; nearly all actives have a fitted effect of over 35% in size
FMDV inh – blocks foot and mouth disease virus; FMDV antiviral cell-based qHTS; Potency, µM (titrated, usually from 57.9 µM), without a hit: at the top dose activity change, negative = inhibition, most hits filed as inhibitors; 410,000 compounds, 1.2% hits; calls by dose curve; tested in HEK293T cells; note: read-out not given here; potency is the fitted concentration of half-maximal effect; nearly all actives have a fitted effect of over 45% in size
HCMV antiviral – human cytomegalovirus inhibition | HFF cells, HCMV-luciferase reporter, 72 h; stronger effect = lower value | activity change, negative = inhibition, % at 57.5 µM | 410,000 compounds, 4.5% hits | AID 1259415; in the data active = activity change below about -60%; inconclusive = no clear call, values can overlap the other calls; inactive = above about -39%
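Cell-based, HFFs, 1000 cells/well, 16 h 37C; cpds in DMSO + HCMV-luc, MOI 1 PFU/cell; 72 h 37C; OneGlo luminescence after 5 min RT; norm. to buffer vs Salinomycin 10uM.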
* = called active by the depositor; i = inactive; ? = inconclusive; . = not tested or not shown; [ ] = dose if it differs, or a comment. Most compounds without a hit are left out; they make up all but 7.3% or so of the library. % is set by controls: 0 for no effect and ±100 for the full control effect.

SMILES	HCV inh	VACV Venus inh	VACV mCherry inh	FMDV inh	HCMV antiviral
Cc1ccc(CN2C[C@@H](Sc3nc(C)cc(C)n3)C[C@H]2C(=O)N2CCN(c3ccccc3F)CC2)cc1	.	14%	-13%	30%	.
CCN(CC)c1ccc(C(=O)n2cnc3ccccc32)cc1	?	?	14µM*	-11%	-3
CCCCN1C(C)=CC(=C2C(=O)c3ccccc3C2=O)C=C1C	-24%	1%	-11%	-44%	35
CCOC(=O)c1ccc2nc(C)c3c(c2c1)OC(C)C3 (configuration not stated)	10µM*	-20%	.	-22%	-36
Cc1cc(NC(c2nnc(-c3ccccc3)o2)c2ccccc2F)ccc1Br (configuration not stated)	.	-1%	-8%	-13%	-22
CCCCCOC(=O)c1ccc(OC(=O)c2sc3ncn(Cc4cccc(F)c4)c(=O)c3c2C)cc1	.	-3%	-8%	-11%	-2
CC1CCc2nc3sc4c(c3c(N)c2C1)CCCC4 (configuration not stated)	?	?	i	-10%	28
COc1ccccc1N=Nc1ccc(O)c2ncccc12	2.2µM*	?	?	-10%	-73*
N#C/C(=C/N1CCOCC1)c1ccccc1	3.2µM*	6%	.	-44%	14
ClCCN(CCCl)/C(=C\c1ccccc1)c1ccnc2ccccc12	.	-5%	i	.	.
CCc1ccc(OC)c(S(=O)(=O)Nc2ccc(Cc3ccncc3)cc2)c1	8.9µM*	-18%	?	19%	-75*
C/C(=N\NC(=S)NCc1ccccc1)c1ccc(Cl)s1	11µM*	-19%	-19%	50%	?
COc1ccc(C(=O)N(Cc2ccccc2)Cc2ccc(OC)c(COc3ccc(NC(C)=O)cc3)c2)cc1	.	?	-11%	.	.
Cc1cc(C)n(-c2nc(N(c3ccccc3)c3ccccc3)nc(-n3nc(C)cc3C)n2)n1	10µM*	.	.	?	.
CCN(CC)C(=O)[C@H]1CC(CC(=O)NCc2cccc(C(F)(F)F)c2)C(=O)N2CCc3c([nH]c4ccc(OC)cc34)[C@]12C (some centres not stated)	?	?	10µM*	?	-19
CC1Cc2ccccc2N1C(=O)CN1CCC(n2nnc3cc(C(F)(F)F)ccc32)CC1 (configuration not stated)	?	?	-28%	20µM*	-39
CCC[C@H]1[C@@H](NS(=O)(=O)c2cn(C)cn2)CC[C@@]23CCCN2C(=O)CCC[C@@H]13	.	.	.	.	-23
N#C/C(=C\c1ccc(-c2ccc(Br)cc2)o1)C(=O)NCCc1c[nH]c2ccccc12	22µM*	-12%	?	-9%	-11
Cc1cc(C)nc(S/C=C/C(=O)c2ccccc2F)n1	?	-12%	i	8.9µM*	-28
COc1cccc(-n2cnc3scc(-c4cccs4)c3c2=O)c1	11µM*	?	.	?	-26
CCc1ccc2oc(C(=O)Nc3nonc3CC)c(C)c2c1	?	-5%[7.34 µM]	i[7.34 µM]	45%	-3
COC(=O)[C@@H]1[C@@H](CO)[C@@H]2Cn3c(cccc3=O)[C@H]1N2Cc1ccccc1OC	.	.	.	.	19
Cc1cccnc1N=O	.	.	.	.	21
O=C1c2ccccc2C(=O)N1c1ccc(S(=O)(=O)N2CCOCC2)cc1	.	-9%	1%	.	.
CCOC(=O)C1CCCN(c2ncnc3c2cnn3-c2ccc(C)c(Cl)c2)C1 (configuration not stated)	.	-4%	-1%	33%	-1
SMILES	HCV inh	VACV Venus inh	VACV mCherry inh	FMDV inh	HCMV antiviral
O=C(Nc1ccc(S(=O)(=O)C(F)F)cc1)c1cccc(S(=O)(=O)N2CCOCC2)c1	?	-16%	-7%	18µM*	-18
CCOc1ccc(NC(=S)NC23CC4CC(CC(C4)C2)C3)cc1	16%	.	.	-2%	-20
CCN(C(=O)COC(=O)CCOc1ccc(C(C)(C)C)cc1)c1c(N)n(Cc2ccccc2)c(=O)[nH]c1=O	-8%	.	.	?	-66*
CC(C)Oc1ccc(CNC(=O)c2ccc3nc(C(C)C)oc3c2)cc1	.	-1%[7.34 µM]	3%[7.34 µM]	22%	9
COc1ccc(S(=O)(=O)N(C)c2ccc(C(=O)NC3CC3)cc2)cc1	?	-2%	i	-14%	-12
COc1ccc(C(CC(=O)c2ccc(C)cc2)Nc2ccc([N+](=O)[O-])cc2)cc1 (configuration not stated)	13µM*	-15%	-7%	0%	-6
O=C(c1ccccc1)N1CCOC(O)(c2ccccc2)C1c1ccccc1 (configuration not stated)	-18%	-10%	-24%	18%	-61*
Cc1ccc2c(c1)c(/C=C/c1cc[n+](C)cc1)c(C)n2C	10µM*	i	-23%	?	-98*
Cc1ccc(C2CC(=O)N(Cc3ccccc3)c3c2c(C)nn3-c2nc(C)cc(C)n2)cc1 (configuration not stated)	.	-12%	-3%	3%	-36
CCc1cccc(C)c1NC(=O)NC1COc2ccccc2C1 (configuration not stated)	.	0%	-11%	-19%	12
O=C1/C(=C/Nc2ccc3c(c2)OCO3)CCc2ccccc21	?	-16%	?	?	-62*
COc1ccccc1N1CCN(C(=O)/C=C/c2c(Cl)nc3ccccn23)CC1	11µM*	-22%	i	?	?
COc1cc(CN(C(=O)c2oc3ccccc3c2C)C2CCS(=O)(=O)C2)cc(OC)c1OC (configuration not stated)	.	-4%	-1%	-14%	6
CCn1c(SCC(=O)Nc2ccccc2OC)nc2ccccc2c1=O	?	-17%	-19%	.	?
CN1CCN(S(=O)(=O)c2ccc(Sc3nnnn3-c3ccccc3)c([N+](=O)[O-])c2)CC1	13%	-5%	-13%	20µM*	12
CCOc1cc(CNC(C)(C)CO)cc(Br)c1OCc1ccc(Cl)cc1Cl	2.8µM*	?	?	?	4
Clc1cccc(Cl)c1C[n+]1ccc2ccccc2c1	?	.	.	-23%	-94*
O=C(c1ccc(Cl)c(S(=O)(=O)N2CCCC2)c1)N1CCN(c2ccccc2)CC1	?	-14%	-19%	0%	?
CC(=O)c1cccc(NC(=O)COC(=O)c2ccccc2OCc2cccc(Br)c2)c1	.	-10%	-20%	.	.
COc1ccc(OC)c(NCc2cccn2-c2nnc(N3CCCCC3)s2)c1	.	0%	-19%	11%	?
Cc1ccc(C(=O)N[C@@H](C)CN2C3=NC[C@@H](Cc4ccccc4)N3C[C@H]2Cc2ccc(O)cc2)cc1Br	-3%	?	?	?	11
CCOC(=O)c1c(NC(=O)CSc2nnc(N)s2)sc(C)c1-c1ccc(C)cc1	25µM*	.	.	?	?
CCC(=O)Nc1ccc(C(=O)Cn2ncc(Cl)c(Cl)c2=O)cc1	?	.	.	-16%	-103*
CC1(C)CC(=O)C=C(c2ccc(F)cc2OCc2ccccc2)C1	20µM*	-19%	0%	?	-14

Screening data (PubChem BioAssay)
